In PubChem BioAssay (NCATS):
Inconclusive results are not listed. The source made the active and inactive calls. Calls come from the whole dose curve; as a rule, active = well fitted curve in the direction sought with a large enough effect; inconclusive = small, poorly fitted or top-dose-only effect, or another doubt; inactive = no such curve, though single readings can be large; an effect the other way counts as inactive or inconclusive.

Legend:
[1] = qHTS of pediatric cancer cell lines to identify multiple opportunities for drug repurposing: Primary screen for NB-EBc1 cells (AID 1347095); note: potency is the fitted concentration of half-maximal effect
How it was run: (§1)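 Luminescence from CellTiter-Glo served as readout of metabolically active cells after 48 h compound exposure. Titrations: MIPE 11-point, from 0.78 nM; NPC 8-point, from 0.59 nM (final). Concentration-response curves came straight from the primary screen.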

[2] = qHTS of pediatric cancer cell lines to identify multiple opportunities for drug repurposing: Primary screen for U-2 OS cells (AID 1347096); note: nearly all actives have a fitted effect of over 50% in size
How it was run: (§2)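 Viability after 48 h compound treatment at 37C, 500-1,000 cells/well, read as ATP luminescence with CellTiter-Glo. Primary screens used 11-point (MIPE, 0.78 nM-46 µM) or 8-point (NPC, 0.59 nM-46 µM) final concentrations; follow-up screens used 11-point dilutions.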

[3] = qHTS of pediatric cancer cell lines to identify multiple opportunities for drug repurposing: Primary screen for SK-N-SH cells (AID 1347098); note: nearly all actives have a fitted effect of over 65% in size; note: potency is the fitted concentration of half-maximal effect
How it was run: (§3)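 Cells (500-1,000/well) rested 5 h, then received compounds for 48 h; metabolically active cells were measured by CellTiter-Glo luminescence. Final concentrations spanned up to 46 µM (MIPE, 11-point) or 0.59 nM-46 µM (NPC, 8-point) in primary screens, 11-point in follow-ups.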

[4] = qHTS of pediatric cancer cell lines to identify multiple opportunities for drug repurposing: Primary screen for LAN-5 cells (AID 1347100); note: potency is the fitted concentration of half-maximal effect
How it was run: as §2

[5] = qHTS of pediatric cancer cell lines to identify multiple opportunities for drug repurposing: Primary screen for BT-12 cells (AID 1347101); note: nearly all actives have a fitted effect of over 25% in size; note: potency is the fitted concentration of half-maximal effect
How it was run: as §3

[6] = qHTS of pediatric cancer cell lines to identify multiple opportunities for drug repurposing: Primary screen for RD cells (AID 1347104); note: nearly all actives have a fitted effect of over 55% in size; note: potency is the fitted concentration of half-maximal effect
How it was run: as §1

[7] = qHTS of pediatric cancer cell lines to identify multiple opportunities for drug repurposing: Primary screen for MG 63 (6-TG R) cells (AID 1347105); note: nearly all actives have a fitted effect of over 50% in size; note: potency is the fitted concentration of half-maximal effect
How it was run: as §1

[8] = qHTS of pediatric cancer cell lines to identify multiple opportunities for drug repurposing: Primary screen for control Hh wild type fibroblast cells (AID 1347106);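 note: series mostly up to about 46 µM; a drop in luminescence marks cytotoxicity and a rise apparent proliferation; nearly all actives have a fitted effect of over 55% in size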
How it was run: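 Cells (500-1,000/well) in growth media were settled 5 h at 37 degrees C, then given compounds for 48 h. Viability was read as CellTiter-Glo luminescence. Primary runs used MIPE at 11 points (0.78 nM-46 µM) and NPC at 8 points (0.59 nM-46 µM); follow-ups used 11 points.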

[9] = qHTS of pediatric cancer cell lines to identify multiple opportunities for drug repurposing: Primary screen for Rh30 cells (AID 1347107); note: series mostly up to about 46 µM; nearly all actives have a fitted effect of over 75% in size
How it was run: as §2

[10] = qHTS of pediatric cancer cell lines to identify multiple opportunities for drug repurposing: Primary screen for NB1643 cells (AID 1347099); note: nearly all actives have a fitted effect of over 50% in size; note: potency is the fitted concentration of half-maximal effect
How it was run: as §1

[11] = qHTS of pediatric cancer cell lines to identify multiple opportunities for drug repurposing: Primary screen for Rh18 cells (AID 1347102); note: nearly all actives have a fitted effect of over 65% in size; note: potency is the fitted concentration of half-maximal effect
How it was run: as §2

[12] = qHTS of pediatric cancer cell lines to identify multiple opportunities for drug repurposing: Primary screen for OHS-50 cells (AID 1347103); note: nearly all actives have a fitted effect of over 40% in size; note: potency is the fitted concentration of half-maximal effect
How it was run: as §3

[13] = qHTS of pediatric cancer cell lines to identify multiple opportunities for drug repurposing: Primary screen for Rh41 cells (AID 1347108);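 note: series mostly up to about 46 µM; luminescence drop marks cytotoxic hits; nearly all actives have a fitted effect of over 70% in size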
How it was run: as §1

[14] = qHTS of pediatric cancer cell lines to identify multiple opportunities for drug repurposing: Confirmatory screen for A673 cells (AID 1347110); note: potency is the fitted concentration of half-maximal effect; nearly all actives have a fitted effect of over 65% in size
How it was run: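 qHTS titration format: primary MIPE 0.78 nM-46 µM (11 pts), NPC 0.59 nM-46 µM; confirmation 11 pts. 48 h, CTG luminescence.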

[15] = qHTS of pediatric cancer cell lines to identify multiple opportunities for drug repurposing: Confirmatory screen for SK-N-MC cells (AID 1347111);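 note: potency is the fitted concentration of half-maximal effect; cells exposed to compound for 48 h before the readout; nearly all actives have a fitted effect of over 70% in size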
How it was run: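 SK-N-MC cells at 500-1,000 cells/well in growth media were pre-incubated 5 h, then exposed to compounds at 11-point dilutions for 48 h at 37 degrees C, 5% CO2. Viability was read as CellTiter-Glo luminescence.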

[16] = qHTS of pediatric cancer cell lines to identify multiple opportunities for drug repurposing: Confirmatory screen for LAN-5 cells (AID 1347113); note: nearly all actives have a fitted effect of over 65% in size; note: potency is the fitted concentration of half-maximal effect
How it was run: as §2

[17] = qHTS of pediatric cancer cell lines to identify multiple opportunities for drug repurposing: Primary screen for Saos-2 cells (AID 1347097); note: nearly all actives have a fitted effect of over 40% in size; note: potency is the fitted concentration of half-maximal effect
How it was run: as §1

[18] = qHTS of pediatric cancer cell lines to identify multiple opportunities for drug repurposing: Confirmatory screen for NB1643 cells (AID 1347109); note: potency is the fitted concentration of half-maximal effect; nearly all actives have a fitted effect of over 45% in size
How it was run: as §2

[19] = qHTS of pediatric cancer cell lines to identify multiple opportunities for drug repurposing: Confirmatory screen for NB-EBc1 cells (AID 1347115); note: potency is the fitted concentration of half-maximal effect; nearly all actives have a fitted effect of over 45% in size
How it was run: as §2

[20] = qHTS of pediatric cancer cell lines to identify multiple opportunities for drug repurposing: Confirmatory screen for DAOY cells (AID 1347114)
How it was run: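 Viability measured as metabolically active cells via CellTiter-Glo luminescence following 48 hours of compound exposure, 11-point dilutions in confirmatory testing. 500-1,000 cells/well plated 5 hours before dosing; controls were DMSO and 2.3 µM bortezomib.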

Measured: Potency

CCOC(=O)N1CCC(Nc2ccc(Cl)cc2N)CC1
active: [1] 6.68 µM | [3] 19.4 µM | [4] 2.66 µM | [5] 4.9 µM
inactive: [2] | [6] | [7] | [8] | [9]

Cc1nc(N)nc(N)c1-c1ccc(Cl)c(Cl)c1
inactive: [10] | [11] | [8] | [9] | [13] | [16]
active: [1] 0.422 µM | [5] 0.872 µM | [12] 2.76 µM | [6] 1.33 µM | [14] 1.65 µM | [15] 0.147 µM

C[C@@H](O[C@H]1OCCN(Cc2n[nH]c(=O)[nH]2)[C@H]1c1ccc(F)cc1)c1cc(C(F)(F)F)cc(C(F)(F)F)c1
active: [1] 18.8 µM | [17] 11.9 µM | [3] 34.4 µM | [5] 15.5 µM | [11] 23.7 µM | [12] 27.6 µM | [6] 26.6 µM
inactive: [8] | [9]

CC1CCCCN1CCCOC(=O)c1ccc(OC2CCCCC2)cc1 (stereo not drawn)
active: [12] 24.6 µM
inactive: [1] | [2] | [10] | [4] | [11] | [6] | [7] | [8] | [9] | [13]

O=C1OC2(c3ccccc31)c1cc(I)c(O)c(I)c1Oc1c2cc(I)c(O)c1I
inactive: [1] | [2] | [3] | [6] | [7] | [13]

O=C1NCCN1CCN1CCC(c2cn(-c3ccc(F)cc3)c3ccc(Cl)cc23)CC1
active: [1] 21.1 µM | [17] 21.1 µM | [3] 21.7 µM | [4] 8.41 µM | [5] 8.71 µM | [12] 11 µM | [6] 26.6 µM

CC(C(O)c1ccccc1)N(C)CCOC(c1ccccc1)c1ccccc1 (stereo not drawn)
inactive: [1] | [10] | [7] | [8] | [9] | [13]
active: [5] 21.9 µM | [12] 27.6 µM

Nc1c2ccccc2nc2ccccc12
active: [1] 3.76 µM | [3] 9.7 µM | [5] 12.3 µM | [12] 24.6 µM | [6] 15 µM | [18] 4.14 µM | [14] 6.57 µM | [15] 3.29 µM | [16] 3.69 µM | [19] 6.57 µM

O=c1[nH]c2ccccc2c(=O)n1CCCl
not listed: [1] | [13] | [14] | [15] | [16] | [18] | [19] | [20]
inactive: all other assays above

CN1CCCN(C(c2ccccc2)c2ccc(Cl)cc2)CC1 (stereo not drawn)
active: [3] 15.4 µM | [4] 15 µM | [12] 30.9 µM
inactive: [1] | [2] | [7] | [8] | [9] | [13]

Cc1nc(C2CCCCC2)c(-c2ccc(S(N)(=O)=O)c(F)c2)o1
inactive: [1] | [2] | [10] | [4] | [11] | [6] | [7] | [8] | [9] | [13]

O=c1[nH]sc2cc(Cl)ccc12
inactive: [6] | [8]
active: [1] 0.001 µM | [3] 0.217 µM | [10] 0.168 µM | [4] 0.001 µM | [11] 18.8 µM | [12] 13.8 µM | [18] 8.27 µM | [15] 9.27 µM | [16] 10.4 µM | [19] 20.8 µM

CN1CC[C@H](c2c(O)cc(O)c3c(=O)cc(-c4ccccc4Cl)oc23)[C@H](O)C1
active: [1] 0.133 µM | [5] 0.276 µM | [12] 0.276 µM | [6] 0.596 µM
inactive: [8] | [9]

CC(C)(C)c1ccc(O)c(O)c1
active: [1] 6.11 µM | [17] 48.6 µM | [3] 25 µM | [10] 17.2 µM | [4] 19.3 µM | [5] 25.2 µM | [6] 8.63 µM

O=c1[nH]c(=O)n([C@H]2O[C@H](CO)[C@@H](O)[C@@H]2O)cc1/C=C\Br
not listed: [10] | [14] | [15] | [16] | [17] | [18] | [19] | [20]
inactive: all other assays above

CCC1=C[C@@H]2CN(C1)Cc1c([nH]c3ccccc13)[C@@](C(=O)OC)(c1cc3c(cc1OC)N(C)[C@H]1[C@@](O)(C(=O)OC)[C@H](OC(C)=O)[C@]4(CC)C=CCN5CC[C@]31[C@@H]54)C2
active: [1] 0.0335 µM | [10] 2.66 µM | [4] 0.0084 µM | [5] 0.0347 µM | [12] 0.0195 µM | [18] 0.104 µM | [14] 0.0117 µM | [15] 0.0185 µM | [16] 0.329 µM | [20] 0.0329 µM
inactive: [9]

CCN(CC)CC(=O)Nc1c(C)cccc1C(=O)OC
inactive: [1] | [2] | [10] | [4] | [5] | [6] | [7] | [8] | [9] | [13]

CN1CCC(Nc2ncc3ncnc(Nc4ccc(F)c(Cl)c4)c3n2)CC1
active: [3] 17.2 µM | [11] 26.6 µM | [12] 27.6 µM
inactive: [1] | [17] | [10] | [7] | [9] | [13]

C=CCNc1nc(NCC=C)nc(N2CCN(C(c3ccc(F)cc3)c3ccc(F)cc3)CC2)n1
inactive: [1] | [2] | [4] | [7] | [8] | [9] | [13]

O=[N+]([O-])c1ccc(O)c2ncccc12
active: [1] 2.37 µM | [17] 10.6 µM | [3] 3.44 µM | [10] 1.88 µM | [4] 3.76 µM | [5] 5.5 µM | [12] 5.5 µM | [6] 5.31 µM | [7] 6.68 µM | [18] 14.7 µM | [15] 8.27 µM | [16] 9.27 µM | [19] 7.37 µM

CN(C)CCCOC1(Cc2ccccc2)CCCCCC1
inactive: [1] | [2] | [3] | [4] | [5] | [11] | [6] | [7] | [9] | [13]

CC(=O)OC/C=C(C)/C=C/C=C(C)/C=C/C1=C(C)CCCC1(C)C
inactive: [1] | [2] | [10] | [4] | [11] | [12] | [6] | [7] | [8] | [9] | [13]

COC(=O)C1=C(C)NC(COC(N)=O)=C(C(=O)OC(C)C)C1c1cccc(Cl)c1Cl (stereo not drawn)
inactive: [1] | [2] | [4] | [11] | [6] | [7] | [8] | [9] | [13]
active: [3] 24.4 µM

O=C(Nc1ccc(Cl)cc1)Nc1ccc(Cl)c(Cl)c1
active: [1] 23.7 µM | [3] 12.2 µM | [12] 24.6 µM | [6] 23.7 µM
inactive: [8]

COc1ccc(-n2nc(CCC(=O)N(C)O)cc2-c2ccc(Cl)cc2)cc1
inactive: [2] | [10] | [11] | [7] | [8]
active: [1] 21.1 µM | [12] 19.5 µM
